Experimental data from PubChem BioAssay AID488966 (Southern Research Specialized Biocontainment Screening …, 2010).
Several values for one entry are separate records, joined by “and”; a condition that tells them apart may be missing. Equal values may be shown once. Screen size: about 340,000 compounds; about 55 (0.02%) were called active. Not all results are given here. Measured potencies and affinities stand elsewhere. Values without a mark were called inactive.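 How the source made its calls: active means phage lysis inhibition, versus mean bacterial control, above a set limit; inconclusive means no clear call, values can overlap the other calls; inactive means the rest.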

assay: inhibition of K1F phage lysis, E. coli UTI89, bacterial capsule biogenesis inhibitors, alamar blue (AID 488966); conditions: 2 h; inhibition: at 100 µM, active compounds read high unless noted; series mostly up to 300 µM;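 further: capsule biogenesis inhibitors block K1F phage lysis so surviving cells raise fluorescence; higher fluorescence means more inhibition of phage lysis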

| SMILES | inhibition |
| --- | --- |
| C[C@H](CO)N1C[C@H](C)[C@@H](CN(C)Cc2ccc(C(=O)O)cc2)Oc2c(NS(=O)(=O)c3ccccc3)cccc2C1=O | 0.71% |
| COc1ccc(C(=O)Nc2nc3ccc(OC)cc3s2)cc1 | 0.38% |
| Cc1cc(C)c2sc(NNC(=O)C3COc4ccccc4O3)nc2c1 (stereo not given) | 3.07% |
| COc1cc(/C=N/N=C(N)N)ccc1OCc1ccc(Cl)cc1 | 1.12% |
| COC(=O)Nc1nc(Sc2ncc(C(F)(F)F)cc2Cl)n[nH]1 | 1.11% |
| CCS(=O)(=O)C1=NN2C(=N)/C(=C\c3ccc(SCc4ccco4)o3)C(=O)N=C2S1 | -0.03% |
| COc1ccc(NC(=O)CN(C)C(=O)c2ccccc2OCC(=O)Nc2cccc(C(F)(F)F)c2)cc1 | 1.88% [at 50 µM, active compounds read high] |
| N=c1n(CCN2CCCCC2)c2ccccc2n1CC(O)c1ccc(Cl)c(Cl)c1 (stereo not given) | -4.43% |
| O=C(c1cc2ccccc2o1)N1CCN(c2ccccn2)CC1 | 0.07% |
| Cc1ccc(C(=O)N2CCN(S(C)(=O)=O)C2)cc1 | 3.27% |
| Cc1ccc2nc(C3CCCN3Cc3nc(CCC(C)C)no3)[nH]c2c1 (stereo not given) | 0.57% |
| Cc1ccc(C)c(S(=O)(=O)N2CCCCC2CCNC(=O)C(=O)NCc2ccccc2)c1 (stereo not given) | 0.87% [at 50 µM, active compounds read high] |
| CC(OC(=O)CCCN1C(=O)c2ccccc2C1=O)C(=O)Nc1ncc(Cl)cc1Cl (stereo not given) | 0.75% |
| COc1cc(CCC(=O)NCC2CCCO2)cc(OC)c1OC (stereo not given) | 0.13% |
| COc1ccc(CC(=O)Nc2ccc(N3CCOCC3)cc2)cc1OC | -0.16% |
| CCC(=O)N1c2ccc(S(=O)(=O)N3CCCCC3)cc2CC1C (stereo not given) | 0.16% |
| Cn1c(N)c(C(=O)Nc2cccc(Cl)c2)c(=O)n(C)c1=O | 0.32% |
| Cc1occc1C(=O)NNC(=O)CN1C(=O)NC2(CCCCC2)C1=O | 1% [at 50 µM, active compounds read high] |
| COC(=O)c1cc(OC)c(OC)cc1NC(=O)CN1CCOCC1 | 1.47% |
| CC1Cc2ccccc2N1C(=O)COC(=O)CSc1ccc(F)cc1 (stereo not given) | 0.27% [at 50 µM, active compounds read high] |
| Cc1cc2oc3c(c(=O)c2cc1C)C(c1ccc(C(C)C)cc1)N(CCCN1CCOCC1)C3=O (stereo not given) | 10.9% |
| Cc1ccccc1CN1CCN(CCCc2ccccc2)C(CCO)C1 (stereo not given) | 0.26% |
| COc1ccc2c(=O)c(-c3ccc(C)cc3)c(-c3ccccc3)oc2c1 | 0.1% |

| SMILES | inhibition |
| --- | --- |
| Cc1ccc(NC(=O)CN(C)C(=O)Cn2nnc(-c3ccccc3C)n2)cc1 | -2.28% |
| COc1ccc2nc(NC(C)=O)sc2c1 | 0.03% |
| Cc1ccc(S(=O)(=O)c2c(C)cc(C)nc2Oc2cccc(C)c2C)cc1 | 1.5% |
| COc1cc(/C=N/O)ccc1OCc1ccccc1Cl | 2.6% |
| C/C(=N\NC(=S)NCCc1ccccc1)c1ccc(C#N)cc1 | 0.17% |
| O=C(CSc1nnc(CNC(=O)c2ccco2)o1)Nc1nc2ccccc2s1 | 0.07% |
| N=C(N)c1ccc(O)cc1 | -1.49% |
| CCSc1ccccc1C(=O)Nc1ccc([N+](=O)[O-])cc1OC | -0.1% |
| Cc1ccc2nc(SCC(=O)Nc3ccccc3N3CCOCC3)c(C#N)cc2c1 | -1.09% |
| O=C1CCCN1C(=O)CSc1ccc2ccccc2n1 | 0.65% [at 50 µM, active compounds read high] |
| COc1cc(OC)c(OC)cc1CN(C)CC1CCCN(CCc2ccccc2F)C1 (stereo not given) | 0.88% |
| CC(C)N(Cc1ccccc1)C(=O)CN1C(=O)NC2(CCCC2)C1=O | 1.04% [at 50 µM, active compounds read high] |
| CN(C(=O)Cn1c(=O)oc2cc(S(=O)(=O)N3CCCC3)ccc21)C1CCCCC1 | 0.1% |
| Cc1cccc(OCC(=O)Nc2ccc(C(=O)Nc3ccccc3C(=O)O)cc2)c1C | 1.06% [at 50 µM, active compounds read high] |
| CN(C)S(=O)(=O)c1ccc(C(=O)N(c2ccccn2)c2ccccn2)cc1 | 0.22% |
| Cc1ccccc1NC(=O)CCN1CCN(C)CC1 | -0.19% |
| Cc1ccc(C(=O)ONc2ccc(N=NC(=O)c3ccccc3O)cc2)cc1 | -1.4% |
| O=C(Cc1ccsc1)Nc1ccc2c(c1)OCO2 | 0.48% [at 50 µM, active compounds read high] |
| COc1ccc2cc(C(=O)NCCCN3CCCC3=O)[nH]c2c1 | 0.11% |
| NC(N)=N/N=C/c1ccc(OCc2ccc(Cl)cc2)cc1 | -12.3% |
| Cc1c(NC(=S)NC(=O)c2cccc([N+](=O)[O-])c2)c(=O)n(-c2ccccc2)n1C | -0.17% |
| CC(C)C(NC(=O)c1ccccc1F)C(=O)OCC(=O)c1ccc(F)cc1 (stereo not given) | -0.86% |
| CC(=O)NC1=NN(C(C)=O)C(C)(c2cccnc2)S1 (stereo not given) | 0.35% |

| SMILES | inhibition |
| --- | --- |
| O=C(C1CCCO1)N1CCN(S(=O)(=O)c2ccc(F)cc2)CC1 (stereo not given) | -0.11% [at 50 µM, active compounds read high] |
| O=C(COc1ccc2c(-c3ccccc3)cc(=O)oc2c1)NCCCn1ccnc1 | -2.78% |
| NC(N)=N/N=C/c1ccc(OCc2ccccc2)c(OCc2ccccc2)c1 | 1.28% |
| Cc1ccccc1NC(=O)NCCCN1CCN(C)CC1 | -0.845% [at 50 µM, active compounds read high] |
| CC1=C(C(=O)OCC(C)C)C23C(=O)c4ccccc4C2(O1)OC(N)=C3C#N (stereo not given) | 0.06% |
| Cc1ccccc1OCC(=O)Nc1ccc(C(=O)Nc2ccccc2C(=O)O)cc1 | 0.645% [at 50 µM, active compounds read high] |
| COc1ccc(C(=O)Nc2ccc3c(c2)nc(CCNC(C)=O)n3C)cc1 | 5.13% |
| CCOC(=O)c1ccc2[nH]c3c(c2c1)CCCC3 | 0.13% |
| C=CCn1c(C)nnc1SCC(=O)c1[nH]c(C)c(C(C)=O)c1C | -0.26% |
| N=C(N)c1ccccc1 | 3.36% and 4.08% |
| COc1ccc(-c2c(C)oc3c(CN4CCOCC4)c(O)ccc3c2=O)cc1 | 0.06% |
| CCN(CC)c1ccc2c(O)cc(=O)oc2c1 | 0.26% |
| COc1cccc(C(=O)Nc2ncc3c(n2)CC(C)CC3=O)c1 (stereo not given) | 0.02% |
| Brc1c(OCCOCCn2cncn2)ccc2ccccc12 | -1.02% |
| COc1cccc(-c2c(C(=O)N/N=C(\C)c3cccs3)nnn2-c2nonc2N)c1 | 0.38% |
| CCOC(=O)C1CCCN(c2c(NCCCN(C)Cc3ccccc3)c(=O)c2=O)C1 (stereo not given) | 2.34% |
| Cc1cc2oc3c(c(=O)c2cc1C)C(c1ccc(F)cc1)N(CCCN1CCOCC1)C3=O (stereo not given) | 10.1% |
| c1ccc2c(-c3cncc4ccccc34)cncc2c1 | 0.59% |
| N=C1/C(=C\c2ccc(SCc3ccco3)o2)C(=O)N=C2SC=NN12 | inactive |
| O=C(CCc1ccccc1)N=C1SC2CS(=O)(=O)CC2N1c1ccc(F)cc1 (stereo not given) | 0.07% |
| Cc1ccc(C(C)(C)C)cc1S(=O)(=O)Nc1cccc(C(=O)N2CCN(c3ccccn3)CC2)c1 | -1.06% [at 50 µM, active compounds read high] |
| CCOCCCNC(=O)CCc1ccc(S(=O)(=O)Nc2ccc(C)cc2)cc1 | -0.65% |
| COc1cc2cc(C(=O)NCCc3ccccc3)[nH]c2cc1OC | -0.295% [at 50 µM, active compounds read high] |

| SMILES | inhibition |
| --- | --- |
| N=c1n(CCN2CCCCC2)c2ccccc2n1CC(O)c1cccc(Br)c1 (stereo not given) | inactive |
| COc1ccc(NC(=O)C(C)N2c3cccc4cccc(c34)S2(=O)=O)cc1 (stereo not given) | 4.61% |
| CCCCCCn1c(N2CCN(c3cccc(Cl)c3)CC2)nc2c1c(=O)[nH]c(=O)n2C | -0.58% |
| O=Nc1ccc(NOC(=O)c2ccccc2)cc1 | 0.94% [at 50 µM, active compounds read high] |
| COc1ccc(C(=O)OCC(=O)NCC2CCCCC2)cc1F | -0.21% [at 50 µM, active compounds read high] |
| O=C(CSc1nc2c(cnn2-c2ccccc2)c(=O)[nH]1)NC1CCS(=O)(=O)C1 (stereo not given) | -0.1% |
| COc1ccc(C(=O)NNC(=O)CCc2nc3ccccc3c(=O)[nH]2)cc1 | -0.85% |
| O=C(COC(=O)c1ccccc1[N+](=O)[O-])Nc1cccnc1Cl | 0.32% [at 50 µM, active compounds read high] |
| O=C(CSc1nc2ccc(Cl)cc2[nH]1)NCCc1ccc(Cl)cc1 | 0.86% |
| CCOC(=O)C(Cc1ccc(O)cc1)NC(=O)CNC(=O)C(CC(C)C)NC(=O)OC(C)(C)C (stereo not given) | 4.94% |
| O=C(CCCc1nc2ccccc2s1)Nc1ccc(N2CCOCC2)cc1 | 0.19% |
| CC(=O)c1ccc(C(C)(C)c2ccc(C(C)=O)s2)s1 | 1.04% |
| CC(C)/C=C1\CCc2c([nH]c3ccccc23)C1=O | 0% |
| CCC(CC)NC(=O)c1cc(OC)c(OC)cc1[N+](=O)[O-] | 0.4% |
| CCC1(CC)C(=O)NC(=O)NC1=NCCc1c[nH]c2ccccc12 | 8.91% |
| CN(C)C1=NC[C@H](Cc2ccccc2)N1CC1CCCC1 | 6.41% |
| COc1ccc(C2=CSC3=C(C(=O)c4cccc(S(=O)(=O)N(C)C)c4)CCN23)cc1 | 0.33% |
| CCCOc1ccc(C2c3c(oc4ccccc4c3=O)C(=O)N2CCCN2CCOCC2)cc1 (stereo not given) | 3.1% |
| CC(C)Oc1ccc(C2c3c(oc4ccccc4c3=O)C(=O)N2CCCN2CCOCC2)cc1 (stereo not given) | 7.09% |
| CCOc1ccc(C(=O)NN2C(=O)C3C4C=CC(O4)C3C2=O)cc1 (stereo not given) | 0.49% |
| CCN(CC)c1ccc(C(=C2C=CC(=[N+](CC)CC)C=C2)c2ccc(S(=O)(=O)O)cc2S(=O)(=O)[O-])cc1 | -0.79% [at 50 µM, active compounds read high] |
